B-score data for 75 molecules are collected here from PubChem BioAssay AID641 (Vanderbilt High Throughput Screening Facility, 2007).

The whole screen tested about 58,000 compounds, of which about 3,400 (5.9%) were called active. This excerpt belongs to a sample that is enriched for actives. A number with no mark means an inactive call.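 Rule for the calls: active = luminescence count or its row- and column-corrected plate score outside the 99.7% band of the plate's sample wells, on either side; inactive = the rest.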

Sequence of D(1A) dopamine receptor (Homo sapiens) (P21728 whole entry, looked up): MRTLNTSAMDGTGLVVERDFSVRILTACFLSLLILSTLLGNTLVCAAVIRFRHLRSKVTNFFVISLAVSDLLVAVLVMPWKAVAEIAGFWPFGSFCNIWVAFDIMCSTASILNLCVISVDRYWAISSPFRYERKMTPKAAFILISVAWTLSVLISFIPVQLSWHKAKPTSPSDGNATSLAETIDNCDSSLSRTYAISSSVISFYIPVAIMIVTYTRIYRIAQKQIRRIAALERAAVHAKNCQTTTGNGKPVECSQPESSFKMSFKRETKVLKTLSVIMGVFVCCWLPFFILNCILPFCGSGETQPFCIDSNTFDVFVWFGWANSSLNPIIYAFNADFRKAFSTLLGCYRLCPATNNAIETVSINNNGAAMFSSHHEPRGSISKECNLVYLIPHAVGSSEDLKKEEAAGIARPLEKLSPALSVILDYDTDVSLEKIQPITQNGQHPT

The test concerns the target D(1A) dopamine receptor (Homo sapiens) (UniProt P21728). The test can be described thus: D1 CRE-luciferase signal change, two-sided – cell-based, HEK293 D1, dopamine EC30, D1 allosteric modulator project, primary screen (AID 641). Particulars: dopamine EC30 potentiation, at 10 µM, actives deviate in either direction.
For `N#Cc1c2c(c(N3CCN(CCO)CC3)n3c1nc1ccccc13)CCCC2`, the B-score was 4.34 (active).
Consider `COc1ccc(N(CC(=O)NC2CCCCCCC2)S(=O)(=O)c2c(C)nn(C)c2C)cc1`, for which the B-score was -0.289.
To `O=C(Cn1nc(Cc2cccnc2)c2ccccc2c1=O)NCC1COc2ccccc2O1` (stereo not given) belongs 0.362; to `CC1(C)CC(=O)NC=C(c2ccccc2)C1`, -0.105.
As to `CCC(=O)N1CCc2cc(S(=O)(=O)NC(C(=O)N3CCc4ccccc4C3)C(C)C)ccc21` (stereo not given), the B-score was 1.68.
For `CCOC(=O)N1CCN(CC(=O)c2ccc3c(c2)CCN3)CC1`, the B-score was -0.515.
As for `O=c1cccc(-c2ccc(Br)cc2)o1`, the figure is 1.11; as for `C=CCNC(=O)CCCOc1cccc(C)c1`, 0.267.
As to `COC(=O)CSC1=C(C#N)C(c2ccccc2OC)C(C(=O)OC)C(=O)N1` (stereo not given), the B-score is 0.897.
To `COc1ccc(C(=O)n2nc(-c3ccc(Cl)cc3)nc2N)cc1OC` belongs 1.72; to `Cc1ccc(N2C(=O)CC(NCc3ccc4c(c3)OCO4)C2=O)cc1Cl` (stereo not given), 0.36.
Turning to `COCCN(CC(=O)Nc1ccccc1C)S(=O)(=O)c1ccc(S(=O)(=O)N2CCCC2)cc1`, the B-score was 0.0335.
To `COC(=O)[C@H](C(C)C)n1c(C)c(C(C)=O)c(C(C)=O)c1C` belongs 4.12 (active).
Take `Cc1ccc(C(=O)NCCNS(=O)(=O)c2ccccc2)cc1`: the B-score is -0.839.
For the molecule `COC(=O)Cn1c(=NC(=O)CSCC(=O)Nc2cc(C)on2)sc2ccccc21`, the B-score is -0.763.
As for `CN1CCN(c2ccc(NC(=O)COc3ccc(Cl)cc3Cl)cc2)CC1`, the figure is -5.29 (active); as for `COc1ccc(NS(=O)(=O)c2ccc(NC(C)=O)cc2)cc1OC`, -0.458.
Take `COc1cc(NC(=O)N2CCOCC2)cc(OC)c1`: the B-score is 4.92 (active).
With `COc1ccc(-c2noc(-c3cccc(OC)c3OC)n2)cc1OC`, the B-score was -0.715.
As for `CC1(C)CC(=O)C=C(NC2CC(C)(C)NC(C)(C)C2)C1`, the figure is -0.998; as for `CCOC(=O)c1c(NC(=O)CSc2nnc(CN3CCOCC3)n2C)sc2c1CCCC2`, 6.03 (active); as for `COc1ccccc1CNC(=O)C1CCCN(S(=O)(=O)c2cccc3cccnc23)C1` (stereo not given), -0.155.
`Cc1nc2sc(C(c3ccco3)N3CCOCC3)c(O)n2n1` (stereo not given): the B-score is 0.108.
To `CC(C)(C)NC(=O)C(c1ccncc1)N(C(=O)CNC(=O)c1ccco1)c1ccc2c(c1)OCO2` (stereo not given) belongs 1.5; to `O=C1CCCN1CCCNc1ncnc2c1[nH]c1ccccc12`, -0.02.
Consider `Cn1c(C(=O)NCCCN2CCCCC2)cc2sccc21`, for which the B-score is -0.452.
As for `CCOC(=O)c1c(-c2ccc(C)cc2C)csc1NC(=O)CSc1nnnn1C`, the B-score is 0.507.
As for `COc1cc(C(O)c2nc3ccccc3n2C)cc(OC)c1OC` (stereo not given), the figure is -0.575.
As for `CCOC(=O)c1[nH]c2ccc(OC)cc2c1NC(=O)N1CCOCC1`, the B-score is 1.26.
As to `COc1cc(-n2c(C)nc3cc(C(=O)NCc4ccco4)ccc32)cc(OC)c1OC`, the B-score is 0.213.
On to `CCOc1ccc(Cn2nnc(C(=O)NCc3ccccc3)c2N)cc1`, for which the B-score is 0.835.
Consider `CCOc1cccc(C(=O)Nc2cccnc2)c1`, for which the B-score was 0.108.
As for `Cc1nnc(SCC(=O)NCCOc2ccc(Cl)cc2)n1-c1ccccc1`, the figure is 0.122.
To `Cc1cccc(N2CCN(Cc3c(C)n(C)n(-c4ccccc4)c3=O)CC2)c1C` belongs -0.359; to `O=C(c1ccco1)N(Cc1nc2ccccc2c(=O)[nH]1)C1CCCC1`, -0.0551.
As for `O=C(Nc1nc(-c2ccc3c(c2)OCO3)cs1)c1ccncc1`, the B-score is -3.4 (active).
Turning to `Cc1ccc(-c2noc(CSc3nnnn3-c3ccccc3)n2)cc1`, the B-score is 0.0126.
As for `O=C(Cn1cnc2c(cnn2-c2ccc(F)cc2)c1=O)NCCc1ccccc1`, the figure is -0.343; as for `O=C(CSC1=NCCS1)Nc1nc(-c2ccccc2)cs1`, 2.09.
For `O=C(COC(=O)c1ccc(Oc2ccccc2)cc1)Nc1nnc(-c2ccccc2)o1`, the B-score was -1.16.
To `Cc1ccc(CNC(=O)CCCNC(=O)c2ccc(Cl)cc2)n1C` belongs -1.3; to `N#CCSc1nc2ccccc2c(=O)n1-c1ccccc1`, 7.87 (active); to `CCn1c(Cc2ccccc2)nnc1SCC(=O)Nc1ccccc1`, -0.326.
As for `O=C(CSc1nc2ncccc2[nH]1)Nc1ccc2c(c1)OCCO2`, the figure is 0.287; as for `Cc1cc2c(cc1C)NC(c1ccccn1)C1=C(CC(C)(C)CC1=O)N2` (stereo not given), -0.653.
To `CCNc1nc(NCC)nc(N(C)n2cnnc2)n1` belongs 6.74 (active).
Take `C#CCNc1nc(C(C)C)nc2c1nnn2Cc1ccccc1F`: the B-score is 8.02 (active).
As for `Cc1nc(-c2ccc(NC(=O)c3cccs3)cc2)cs1`, the figure is -5.86 (active).
For the molecule `CCN(c1ccccc1)S(=O)(=O)c1ccc(N)cc1`, the B-score was 0.0758.
To `CCC(=O)NC(=Nc1nc2ccccc2s1)NC(=O)CC` belongs 11.5 (active); to `C/C(O)=C\c1nc(=O)c2c(C)cc(C)nc2n1-c1ccccc1`, 0.549; to `Cc1c(C(=O)NCC2CCCO2)sc2nc(-c3ccccc3)cn12` (stereo not given), 0.33.
As for `CS(=O)(=O)N(C(=O)NC(=O)NC1CCS(=O)(=O)C1)C1CCCCC1` (stereo not given), the figure is -3.24 (active).
As for `CCN(CC)S(=O)(=O)c1cccc(C(=O)Nc2cc(C)nn2-c2nc(C)cc(C)n2)c1`, the B-score is 0.0356.
For `Cc1ccc(C2CC(c3cccc(C)c3)n3nc(N)nc3N2)cc1` (stereo not given), the B-score is 6.52 (active).
Consider `c1nc(COc2nsnc2N2CCOCC2)cs1`, for which the B-score was 1.59.
`COCC(C)N=CC1=C(O)CC(C)(C)CC1=O` (stereo not given): the B-score is 0.0482.
For `CCOC(=O)c1cc2n(c1N)-c1ccccc1C2=O`, the B-score is 1.46.
As to `O=c1c2ccccc2nc(CSc2nnnn2-c2ccccc2)n1-c1ccccc1`, the B-score is 0.263.
As for `CCc1ccc2oc(=O)cc(CN3CCCCC3C)c2c1` (stereo not given), the figure is 3.81 (active); as for `O=C(CCCn1c(=O)[nH]c2cc(Cl)ccc2c1=O)NCCN1CCN(c2ccccc2)CC1`, -3.76 (active); as for `CCSC(C)CC1C/C(=N/O)c2c(C)noc2C1` (stereo not given), 3.09.
Turning to `CCC(C)(C)n1nnnc1C(c1ccccc1OC)N1CCSCC1` (stereo not given), the B-score was -0.522.
For `Cc1ccc(S(=O)(=O)Nc2ccccc2CNc2c(C)n(C)n(-c3ccccc3)c2=O)cc1`, the B-score was 1.04.
Turning to `CCOc1ccc(N2C(=O)CC(N(O)c3ccccc3)C2=O)cc1` (stereo not given), the B-score is 0.305.
Regarding `CCOC(=O)C(C)Oc1cccc2c(=O)n(CC(=O)N3CCc4ccccc43)ccc12` (stereo not given), the B-score was 0.245.
To `CCn1c(SCC(=O)Nc2ccccc2F)nc2c(c1=O)SC(C)C2` (stereo not given) belongs 0.8; to `O=C(Nc1cccnc1)c1ccc2c(c1)OCO2`, -0.0115; to `COC(=O)c1cnn2c(C(F)(F)F)cc(-c3ccco3)nc12`, 1.18.
As for `O=C(c1ccco1)N1CCN=C1SCc1cccc(Cl)c1`, the figure is 6.32 (active); as for `Cc1nc2sc(C(c3ccco3)N3CCC4(CC3)OCCO4)c(O)n2n1` (stereo not given), -0.00625; as for `CCOC(=O)N1CCC(NC(=O)COc2cc(=O)n(C)c3ccccc23)CC1`, 0.112.
Regarding `C=CCn1c(N)c(S(=O)(=O)c2cccs2)c2nc3ccccc3nc21`, the B-score was -0.811.
As for `COC(=O)c1cc(OC)c(OC)cc1NC(=O)C1CCCO1` (stereo not given), the figure is 3.46.
As for `CN1c2ccccc2-c2nc3ccccc3n2C1c1ccco1` (stereo not given), the figure is -2.57.
